Here are results for seven compounds from PubChem BioAssay (EPA / NIEHS).

Results filed as inconclusive are left out. Activity calls are given as the source filed them. How the source made its calls, unless noted: active means hit-call score of the fitted dose curve at least 0.9, where 1 is the maximum; inactive means score below 0.9.

The target in experiment [1] is human Retinoid X Receptor beta (RXRb), RXRB (gene 6257) (UniProt P28702). The experiment is described as follows: ATG_RXRb_TRANS: Attagene TRANS-FACTORIAL HepG2 Assay for human Retinoid X Receptor beta (RXRb) (AID 2283013; active means hit-call score of the fitted dose curve at least 0.9, where 1 is the maximum). The essentials: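 HepG2 cells transiently transfected with multiplexed reporter units driven by GAL4-UAS and exogenous chimeric NR-Gal4 proteins; treated 24 h. Reporter mRNA measured by RT-PCR, 6-FAM labelling and capillary electrophoresis; gain-of-signal fitted versus DMSO baseline.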
Sequence of human Retinoid X Receptor beta (RXRb), RXRB (gene 6257) (P28702 whole entry, looked up, the tested form may be a part): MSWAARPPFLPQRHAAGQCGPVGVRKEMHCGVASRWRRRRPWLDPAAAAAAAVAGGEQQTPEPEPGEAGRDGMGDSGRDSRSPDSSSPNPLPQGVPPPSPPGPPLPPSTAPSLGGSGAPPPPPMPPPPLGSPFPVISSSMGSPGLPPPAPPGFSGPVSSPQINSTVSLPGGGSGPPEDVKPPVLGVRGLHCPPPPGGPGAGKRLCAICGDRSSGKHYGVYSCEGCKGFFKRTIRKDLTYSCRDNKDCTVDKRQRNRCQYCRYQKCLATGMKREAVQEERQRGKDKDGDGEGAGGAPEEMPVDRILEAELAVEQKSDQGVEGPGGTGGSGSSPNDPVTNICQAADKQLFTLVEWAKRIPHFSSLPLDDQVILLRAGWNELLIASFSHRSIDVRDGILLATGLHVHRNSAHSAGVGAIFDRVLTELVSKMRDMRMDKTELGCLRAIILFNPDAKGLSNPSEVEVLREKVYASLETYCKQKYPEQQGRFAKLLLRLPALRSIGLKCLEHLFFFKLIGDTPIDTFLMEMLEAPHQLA

For experiment [2], the target named is human Thyroid Receptor alpha (THRa1), THRA (gene 7067) (UniProt P10827). The experiment is described as follows: ATG_THRa1_TRANS: Attagene TRANS-FACTORIAL HepG2 Assay for human Thyroid Receptor alpha (THRa1) (AID 2283014; active means hit-call score of the fitted dose curve at least 0.9, where 1 is the maximum). The method, boiled down: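 First, HepG2 cells receive multiple GAL4-UAS reporter units and the chimeric receptor. They are then dosed for 24 h, after which RNA is reverse-transcribed, amplified, labelled, HpaI-cut and sized by capillary electrophoresis; gain relative to DMSO is scored.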
Sequence of human Thyroid Receptor alpha (THRa1), THRA (gene 7067) (P10827 whole entry, looked up, the tested form may be a part): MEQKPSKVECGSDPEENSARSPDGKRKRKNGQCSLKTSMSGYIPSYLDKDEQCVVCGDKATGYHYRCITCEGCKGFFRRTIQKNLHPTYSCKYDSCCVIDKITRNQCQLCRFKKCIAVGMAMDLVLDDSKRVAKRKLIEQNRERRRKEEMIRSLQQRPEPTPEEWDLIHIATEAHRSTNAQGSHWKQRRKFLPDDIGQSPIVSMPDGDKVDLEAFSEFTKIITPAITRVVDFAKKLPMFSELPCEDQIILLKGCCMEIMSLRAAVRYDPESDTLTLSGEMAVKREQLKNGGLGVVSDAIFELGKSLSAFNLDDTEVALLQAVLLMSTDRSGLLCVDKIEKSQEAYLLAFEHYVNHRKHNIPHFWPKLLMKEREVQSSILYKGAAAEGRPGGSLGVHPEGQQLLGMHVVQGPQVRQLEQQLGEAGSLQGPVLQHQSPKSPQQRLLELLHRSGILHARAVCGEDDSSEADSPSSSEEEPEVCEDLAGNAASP

Read-out in experiment [3]: E-selectin (Homo sapiens) (UniProt P16581)
The experiment is described as follows: BSK_3C_Eselectin: BioMAP Diversity Plus: 3C Assay for Eselectin Biomarker Activity (AID 2283015).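 On outcome: cell surface E-selectin protein quantified by ELISA 24 h after dosing.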 The conditions noted are these: primary human endothelial cells (HUVEC); actives raise or lower the signal. The essentials: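 Human vascular endothelium from umbilical vein is exposed to test chemicals for 24 h. E-selectin levels are read by ELISA and compared with DMSO controls.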

Read-out in experiment [4]: Interleukin-1 alpha (IL1a), IL1A (gene 3552)
The experiment is described as follows: BSK_BE3C_IL1a: BioMAP Diversity Plus: BE3C Assay for Interleukin-1 alpha (IL1a) Biomarker Activity (AID 2283016). The conditions noted are these: primary human bronchial epithelial cells; actives raise or lower the signal. The essentials: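 Human primary bronchial epithelial cells (BE3C system) were dosed with compound and IL-1a measured by ELISA 24 h later. Activity was fitted bidirectionally against DMSO baseline; cytotoxicity was tracked in parallel cultures by SRB total-protein staining.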

Read-out in experiment [5]: Monocyte Chemoattractant Protein-1 (MCP1), CCL2 (gene 6347)
The experiment is described as follows: BSK_3C_MCP1: BioMAP Diversity Plus: 3C Assay for Monocyte Chemoattractant Protein-1 (MCP1) Biomarker Activity (AID 2283017). The following applies: primary human endothelial cells (HUVEC); actives raise or lower the signal. The method, boiled down:
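Endothelial cells from human umbilical vein are dosed with chemical, cultured 24 h, then assayed for MCP-1 by ELISA; both increases and decreases are modelled against DMSO controls.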

Read-out in experiment [6]: Monocyte Chemoattractant Protein-1 (MCP1), CCL2 (gene 6347)
In words: BSK_4H_MCP1: BioMAP Diversity Plus: 4H Assay for Monocyte Chemoattractant Protein-1 (MCP1) Biomarker Activity (AID 2283018). The conditions noted are these: primary human endothelial cells (HUVEC); actives raise or lower the signal. The essentials:
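Human umbilical vein endothelial cells (4H system) dosed with chemical; MCP-1 measured by ELISA 24 h after dosing. Bidirectional curve fitting against DMSO negative control as baseline; parallel SRB total-protein staining tracks overt cytotoxicity.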

Read-out in experiment [7]: Human Leukocyte Antigen - DR isotype (HLADR), HLA-DRA (gene 3122)
The experiment is described as follows: BSK_3C_HLADR: BioMAP Diversity Plus: 3C Assay for Human Leukocyte Antigen - DR isotype (HLADR) Biomarker Activity (AID 2283019).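 On outcome: ELISA of cell-surface HLA-DR on HUVEC 24 h after dosing.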 The following applies: primary human endothelial cells (HUVEC); actives raise or lower the signal. The essentials: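 Endothelial cells from human umbilical vein are treated with test chemical; after 24 h, HLA-DR levels are measured by ELISA. Data are fitted in both directions using DMSO as the baseline.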

Read-out in experiment [8]: Interleukin-8 (IL8), CXCL8 (gene 3576)
The experiment is described as follows: BSK_3C_IL8: BioMAP Diversity Plus: 3C Assay for Interleukin-8 (IL8) Biomarker Activity (AID 2283020). The conditions noted are these: primary human endothelial cells (HUVEC); actives raise or lower the signal. The essentials:
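Primary human umbilical vein endothelial cells (3C system) were exposed to test chemical for 24 h, then IL-8 was quantified by ELISA. Responses were fitted bidirectionally against DMSO vehicle as baseline.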

Read-out in experiment [9]: Monokine induced gamma interferon (MIG), CXCL9 (gene 4283)
The experiment is described as follows: BSK_3C_MIG: BioMAP Diversity Plus: 3C Assay for Monokine induced gamma interferon (MIG) Biomarker Activity (AID 2283021).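 On AC50: MIG protein level measured by immunoassay in the treated endothelial cultures.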 The conditions noted are these: primary human endothelial cells (HUVEC); actives raise or lower the signal. The method, boiled down: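 Primary human umbilical vein endothelial cells in the 3C system were exposed to chemical for 24 h, after which MIG was quantified by ELISA. Activity was fitted bidirectionally against DMSO as negative control and baseline.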

The target of experiment [10] is human Vitamin D Receptor (VDR), VDR (gene 7421) (UniProt P11473). The experiment is described as follows: ATG_VDR_TRANS: Attagene TRANS-FACTORIAL HepG2 Assay for human Vitamin D Receptor (VDR) (AID 2283022; active means hit-call score of the fitted dose curve at least 0.9, where 1 is the maximum). The essentials:
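Fluorescence of labelled reporter cDNA fragments, resolved by capillary electrophoresis, gives mRNA induction after 24 h treatment of HepG2 cells carrying transfected Gal4-fusion reporter units. Activity is fitted in the positive direction with DMSO as baseline.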

A short description of experiment [11]: BSK_3C_SRB: Viability Assessment in the BioMAP Diversity Plus: 3C Assay (AID 2283023).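 Further: cells read 24 h after compound dosing; fitted both ways against DMSO so a hit may be signal rise or drop.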 The following applies: primary human endothelial cells (HUVEC). The method, boiled down: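 Cells were dosed with chemical, cultured 24 h, fixed with 10% TCA, stained with 0.1% SRB and read at 560 nm. Human umbilical vein endothelium was used; DMSO served as negative control and baseline.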

Read-out in experiment [12]: Matrix Metallopeptidase 1 (MMP1), MMP1 (gene 4312)
The experiment is described as follows: BSK_BE3C_MMP1: BioMAP Diversity Plus: BE3C Assay for Matrix Metallopeptidase 1 (MMP1) Biomarker Activity (AID 2283024). The conditions noted are these: primary human bronchial epithelial cells; actives raise or lower the signal. The essentials:
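Primary human bronchial epithelial cells were dosed with test chemicals, and MMP1 levels were measured by ELISA 24 h later. Data were fitted bidirectionally against DMSO as the negative control and activity baseline.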

Experiment [13] is described as follows: BSK_3C_Vis: BioMAP Diversity Plus: 3C Assay for Morphology Visualization (AID 2283025).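 Further: fitted both ways so gain or loss versus DMSO counts.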 The conditions noted are these: primary human endothelial cells (HUVEC). The essentials:
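Human umbilical vein endothelial cells in the 3C system were imaged by light microscopy 24 h after chemical dosing to record cell morphology. Activity was fitted bidirectionally against DMSO as negative control and baseline; the endpoint serves as a background control.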

Read-out in experiment [14]: Pselectin, SELP (gene 6403)
In words: BSK_4H_Pselectin: BioMAP Diversity Plus: 4H Assay for Pselectin Biomarker Activity (AID 2283026). The following applies: primary human endothelial cells (HUVEC); actives raise or lower the signal. The essentials: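 Primary human umbilical vein endothelial cells were exposed to test chemical for 24 h, then cell-surface P-selectin was quantified by ELISA. Activity was fitted bidirectionally against DMSO as negative control and baseline.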

The nature of experiment [15]: BSK_4H_SRB: Viability Assessment in the BioMAP Diversity Plus: 4H Assay (AID 2283027).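 Further: cells exposed to compound for 24 h before staining.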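 On AC50: curves fitted both ways versus DMSO so AC50 may be loss or gain.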 The following applies: primary human endothelial cells (HUVEC). The method, boiled down: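 Human umbilical vein endothelial cells were dosed with chemical and, after 24 h, fixed with 10% TCA, stained with 0.1% sulforhodamine B, and read at 560 nm to give total protein as a cytotoxicity measure. Bidirectional fitting relative to DMSO control.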

Experiment [16] is described as follows: BSK_BE3C_SRB: Viability Assessment in the BioMAP Diversity Plus: BE3C Assay (AID 2283028).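 On AC50: fitted both ways so AC50 may mark signal gain or loss versus DMSO.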 The conditions noted are these: primary human bronchial epithelial cells. The essentials:
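Overt cytotoxicity was assessed as total protein in confluent human primary bronchial epithelial cultures 24 h after chemical addition, using 0.1% sulforhodamine B staining read at 560 nm.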

Read-out in experiment [17]: Thrombomodulin, THBD (gene 7056)
The experiment is described as follows: BSK_3C_Thrombomodulin: BioMAP Diversity Plus: 3C Assay for Thrombomodulin Biomarker Activity (AID 2283029). The following applies: primary human endothelial cells (HUVEC); actives raise or lower the signal. The method, boiled down: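 Primary human umbilical vein endothelial cells (3C system) were exposed to chemical for 24 h, then thrombomodulin levels were measured by ELISA. Activity was fitted bidirectionally against the DMSO negative control as baseline.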

Read-out in experiment [18]: Urokinase-type plasminogen activator receptor (uPAR), PLAUR (gene 5329)
The experiment is described as follows: BSK_4H_uPAR: BioMAP Diversity Plus: 4H Assay for Urokinase-type plasminogen activator receptor (uPAR) Biomarker Activity (AID 2283030). The conditions noted are these: primary human endothelial cells (HUVEC); actives raise or lower the signal. The essentials: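 Chemicals are dosed onto human vascular endothelial primary cells (umbilical vein). After 24 h, uPAR is read by ELISA. Gain or loss of signal is fitted relative to DMSO.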

Read-out in experiment [19]: Vascular endothelial growth factor receptor 2 (Homo sapiens) (UniProt P35968)
The experiment is described as follows: BSK_4H_VEGFRII: BioMAP Diversity Plus: 4H Assay for Vascular endothelial growth factor receptor 2 (VEGFR2) Biomarker Activity (AID 2283031). The conditions noted are these: primary human endothelial cells (HUVEC); actives raise or lower the signal. The method, boiled down:
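VEGFRII levels on human vascular endothelial primary cells were determined by ELISA at 24 hours post-dosing, with gain- or loss-of-signal fitted against DMSO controls.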

In experiment [20] the target is Retinoic acid receptor RXR-alpha (Homo sapiens) (UniProt P19793). The experiment is described as follows: ATG_RXRa_TRANS: Attagene TRANS-FACTORIAL HepG2 Assay for human Retinoid X Receptor alpha (RXRa) (AID 2283012; active means hit-call score of the fitted dose curve at least 0.9, where 1 is the maximum). The essentials: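 HepG2 cells transiently transfected with multiplexed GAL4-UAS reporter units and chimeric NR-GAL4 fusions, dosed 24 h. Reporter mRNA measured by RT-PCR, FAM labelling, HpaI digestion and capillary electrophoresis; gain-of-signal fitted relative to DMSO baseline.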
Sequence of Retinoic acid receptor RXR-alpha (Homo sapiens) (P19793 whole entry, looked up, the tested form may be a part): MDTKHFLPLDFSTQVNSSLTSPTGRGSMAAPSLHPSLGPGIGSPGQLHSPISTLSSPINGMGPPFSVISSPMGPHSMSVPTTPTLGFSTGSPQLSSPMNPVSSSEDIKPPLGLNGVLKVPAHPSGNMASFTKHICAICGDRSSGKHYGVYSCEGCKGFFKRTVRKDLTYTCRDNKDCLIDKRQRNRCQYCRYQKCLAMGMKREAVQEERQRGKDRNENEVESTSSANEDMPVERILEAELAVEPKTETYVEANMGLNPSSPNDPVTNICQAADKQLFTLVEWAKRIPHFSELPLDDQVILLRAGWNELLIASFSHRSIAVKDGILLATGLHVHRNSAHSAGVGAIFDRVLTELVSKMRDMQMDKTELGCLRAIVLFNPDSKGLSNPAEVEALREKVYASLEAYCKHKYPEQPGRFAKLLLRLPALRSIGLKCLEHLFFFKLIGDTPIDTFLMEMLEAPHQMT

Sequence of E-selectin (Homo sapiens) (P16581 whole entry, looked up): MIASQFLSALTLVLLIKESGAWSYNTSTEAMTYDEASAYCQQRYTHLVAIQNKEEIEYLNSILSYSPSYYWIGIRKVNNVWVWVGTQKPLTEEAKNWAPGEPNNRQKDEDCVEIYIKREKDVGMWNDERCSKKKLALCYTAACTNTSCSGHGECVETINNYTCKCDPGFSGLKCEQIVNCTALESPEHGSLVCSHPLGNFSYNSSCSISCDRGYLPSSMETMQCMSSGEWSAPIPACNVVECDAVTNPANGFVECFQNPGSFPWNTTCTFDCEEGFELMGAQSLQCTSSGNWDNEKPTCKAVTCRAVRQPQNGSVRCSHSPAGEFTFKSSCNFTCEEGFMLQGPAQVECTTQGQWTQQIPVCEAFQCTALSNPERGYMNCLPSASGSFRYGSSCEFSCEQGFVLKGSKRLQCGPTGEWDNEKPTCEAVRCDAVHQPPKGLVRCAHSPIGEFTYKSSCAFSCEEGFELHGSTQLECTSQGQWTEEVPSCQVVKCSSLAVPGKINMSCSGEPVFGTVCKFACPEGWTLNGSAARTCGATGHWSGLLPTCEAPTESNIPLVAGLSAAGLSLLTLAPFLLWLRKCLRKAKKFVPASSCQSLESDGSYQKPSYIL
Sequence of human Vitamin D Receptor (VDR), VDR (gene 7421) (P11473 whole entry, looked up, the tested form may be a part): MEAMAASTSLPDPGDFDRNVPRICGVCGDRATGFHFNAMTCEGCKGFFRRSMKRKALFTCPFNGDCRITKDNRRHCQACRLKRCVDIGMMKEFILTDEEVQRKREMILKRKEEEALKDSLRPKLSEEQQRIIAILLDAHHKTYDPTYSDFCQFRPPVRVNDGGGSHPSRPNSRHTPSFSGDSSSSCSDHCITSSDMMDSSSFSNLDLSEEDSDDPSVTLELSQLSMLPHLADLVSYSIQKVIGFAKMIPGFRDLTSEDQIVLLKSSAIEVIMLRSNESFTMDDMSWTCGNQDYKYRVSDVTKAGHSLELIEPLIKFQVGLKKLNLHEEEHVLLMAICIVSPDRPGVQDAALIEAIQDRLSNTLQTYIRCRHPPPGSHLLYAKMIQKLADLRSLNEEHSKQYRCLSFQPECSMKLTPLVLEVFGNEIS

`CC(C)COC(=O)CCCCC(=O)OCC(C)C`: the outcome in experiment [1], in experiment [2], in [3], in experiment [4], in experiment [5] and in experiment [6] was inactive. The outcome in experiment [7], in [8], in experiment [9], in experiment [10], in experiment [11] and in experiment [12] was inactive. The outcome in [13], in experiment [14], in experiment [15], in experiment [16], in experiment [17] and in [18] was inactive. For the same compound, in experiment [19], the result was inactive.
`CSc1ccc(Oc2ccc(S(N)(=O)=O)cc2CN(C)C)cc1C`: the call in experiment [20], in experiment [3], in experiment [4], in [5], in experiment [6] and in [7] was inactive. Further, the result in [8], in experiment [9], in experiment [10], in experiment [11], in experiment [12] and in [14] was inactive. Besides, the result in [15], in experiment [16], in [17] and in experiment [19] was inactive. The figures for the AC50 in experiment [13] and in [18] were 39 µM (active) and 12.2 µM (active), respectively.
Consider `Cc1c(C)c2c(c(C)c1O)CCC(C)(COc1ccc(CC3SC(=O)NC3=O)cc1)O2` (centres undefined), for which the call in experiment [20], in [10], in experiment [17] and in [19] was inactive. Further, the AC50 (usually the concentration giving half of the maximal activity seen) was 30.3 µM (active) in experiment [3]; 29.3 µM (active) in [4]; 30.6 µM (active) in [5]; 9.95 µM (active) in experiment [6]; 20 µM (active) in [8]; 34.2 µM (active) in experiment [9]. Further, the concentration at half-maximal activity (AC50) in experiment [11] is 17.3 µM (active); in [12], 33.9 µM (active); in [13], 20 µM (active); in [14] it was 14 µM (active); in experiment [15] it was 23 µM (active); in [16], 28.4 µM (active). For the same compound, the AC50 in experiment [18] is 28.6 µM (active).
For the compound `CC(N)=O`, the compound was classed as inactive in experiment [20], in [2], in experiment [3], in [4], in experiment [5] and in experiment [6]. In addition, the result in [8], in experiment [9], in [11], in [12], in experiment [13] and in experiment [14] was inactive. Further, the outcome in [15], in [16], in [17], in experiment [18] and in experiment [19] was inactive.
Consider `CCCCCCCC(=O)OC`, for which the compound was classed as inactive in [1], in [2], in experiment [3], in experiment [4], in experiment [5] and in experiment [6]. Moreover, the outcome in experiment [8], in [9], in experiment [10], in experiment [11], in [12] and in experiment [13] was inactive. For the same compound, the outcome in experiment [14], in experiment [15], in [16], in experiment [17], in experiment [18] and in experiment [19] was inactive.
As for `CCCCCCCCCC[N+](C)(C)[O-]`, the outcome in experiment [20], in [1], in experiment [3], in [4], in experiment [5] and in [6] was inactive. The outcome in experiment [8], in experiment [9], in experiment [10], in experiment [11], in experiment [12] and in experiment [13] was inactive. The outcome in experiment [14], in experiment [15], in experiment [16], in experiment [17], in experiment [18] and in [19] was inactive.
Consider `O=C1OC(c2ccc(O)cc2)(c2ccc(O)cc2)c2ccccc21`, for which the result in experiment [20], in experiment [2], in [3], in experiment [8], in experiment [9] and in [16] was inactive. Besides, the result in [17] and in experiment [19] was inactive. The AC50 in experiment [4] is 34.8 µM (active); in experiment [5], 14.1 µM (active); in experiment [6] it was 20 µM (active); in experiment [7], 31.1 µM (active); in experiment [11] it was 28.6 µM (active); in experiment [12] it was 3.97 µM (active). In addition, the AC50 is 37.5 µM (active) in experiment [13], 30.2 µM (active) in experiment [14] and 14.3 µM (active) in [18].
